Data from PubChem BioAssay AID1942 (Johns Hopkins Ion Channel Center, 2009).
Screen size: about 2,400 compounds; about 580 (24%) were called active.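 The calls were made as follows: active = activity change at or above the mean plus 3 SD of buffer wells without dofetilide, per plate; inactive = the rest.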 Only a sample is shown.

target: Potassium voltage-gated channel subfamily KQT member 2 (Rattus norvegicus) (UniProt O88943); test: rat KCNQ2 channel activation by compounds alone, confirmation, counter-screen for hERG block protector project, cell-based, CHO, FluxOR thallium flux (AID 1942); details: CHO-KCNQ2 cells, FluxOR thallium flux fluorescence; at 10 µM; active compounds read high;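 as to activity change, less the hit threshold: normalized value minus buffer-control mean plus three SD of buffer wells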
Sequence (O88943 whole entry, looked up): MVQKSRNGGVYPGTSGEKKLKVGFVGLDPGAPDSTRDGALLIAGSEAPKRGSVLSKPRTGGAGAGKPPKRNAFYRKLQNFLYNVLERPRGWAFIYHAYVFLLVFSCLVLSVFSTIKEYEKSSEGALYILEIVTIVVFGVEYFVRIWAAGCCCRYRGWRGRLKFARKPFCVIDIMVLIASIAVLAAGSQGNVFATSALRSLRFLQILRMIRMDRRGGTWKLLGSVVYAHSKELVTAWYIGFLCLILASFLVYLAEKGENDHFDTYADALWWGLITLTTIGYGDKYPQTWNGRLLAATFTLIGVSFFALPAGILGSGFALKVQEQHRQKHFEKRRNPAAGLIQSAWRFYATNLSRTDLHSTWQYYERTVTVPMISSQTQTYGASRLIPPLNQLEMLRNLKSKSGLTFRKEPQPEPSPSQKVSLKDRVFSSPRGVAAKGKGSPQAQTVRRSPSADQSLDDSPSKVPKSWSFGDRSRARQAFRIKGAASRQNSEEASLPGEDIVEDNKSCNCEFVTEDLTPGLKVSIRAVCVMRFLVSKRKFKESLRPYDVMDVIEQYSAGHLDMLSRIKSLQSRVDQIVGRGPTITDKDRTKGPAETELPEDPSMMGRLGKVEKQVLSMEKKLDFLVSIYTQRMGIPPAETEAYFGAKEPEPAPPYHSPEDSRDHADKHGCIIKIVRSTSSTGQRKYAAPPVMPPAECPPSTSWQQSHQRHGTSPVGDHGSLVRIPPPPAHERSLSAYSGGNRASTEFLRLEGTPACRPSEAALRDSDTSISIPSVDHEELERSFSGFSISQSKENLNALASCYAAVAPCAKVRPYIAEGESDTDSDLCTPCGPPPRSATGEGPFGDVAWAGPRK

| Compound | activity change | activity change, less the hit threshold |
| --- | --- | --- |
| N#CCCn1cc(C(=O)Nc2ccccc2Cl)c(-c2ccc(F)cc2)n1 |  | -16.8% (inactive) |
| CC/C(=C\C=C\[C@@H]1C=C[C@@H]2CCC[C@H]2[C@@H]1C(=O)c1ccc[nH]1)[C@@H]1O[C@@H]([C@@H](C)C(=O)O)CC[C@@H]1C |  | 166% (active) |
| Cc1ccccc1N1C(=O)/C(=C/c2ccco2)C(=O)NC1=S | -6.4% (inactive) |  |
| COc1ccc(-c2nc(CSCC(=O)N3CCC4(CC3)OCCO4)c(C)o2)cc1OC | -18.2% (inactive) |  |
| CCOC(=O)c1c(NS(=O)(=O)c2ccccc2)n(CCCOC)c2nc3ccccc3nc12 |  | -27.8% (inactive) |
| COc1cccc(OC)c1C(=O)Nc1nc(N)n(-c2ccccc2)n1 |  | -9.7% (inactive) |
| O=C1NC(=O)C(=Cc2ccc(-c3cc(Cl)ccc3[N+](=O)[O-])o2)C(=O)N1 | -15.8% (inactive) |  |
| CN(C)C(=O)O/N=C(\N)COc1ccc(C(C)(C)C)cc1 |  | -13% (inactive) |
| O=C1NC(=S)N(c2ccc(F)cc2)C(=O)/C1=C/c1ccco1 | 0.7% (active) |  |
| O=C(COc1ccc(Br)cc1)N1CCN(Cc2ccc3c(c2)OCO3)CC1 |  | -18.6% (inactive) |
| O=c1c2ccccc2[nH]c(=S)n1-c1ccc2c(c1)OCCO2 |  | -18.7% (inactive) |
| COc1ccc(CN2CCCC(C(=O)c3sccc3C)C2)cc1O (stereo not given) |  | -26.3% (inactive) |
| O=C1NC(=O)N(CCNc2ncc(C(F)(F)F)cc2Cl)C(=O)C1Cc1ccc(Cl)cc1 (stereo not given) | -25.6% (inactive) |  |
| O=C1NC(=O)N(c2ccccc2)C(=O)/C1=C/c1ccc(Sc2ccccc2)o1 | -16.9% (inactive) |  |
| O=C(O)CCC(=O)NCCC1=c2ccccc2=N/C1=C\c1c(O)n(Cc2ccc(F)cc2)c(=S)[nH]c1=O | -17.9% (inactive) |  |
| O=c1[nH]c(=S)[nH]c(O)c1/C=C1/C=c2ccccc2=N1 | -27.3% (inactive) |  |
| COc1ccc2c(c1)/C(=C/c1cnc[nH]1)C(=O)N2 |  | 0.2% (active) |
| C=CCN1C(=O)/C(=C/c2ccc(Br)s2)C(=O)NC1=S | -20.2% (inactive) |  |
| COc1ccc(OC)c(N2C(=O)/C(=C/c3ccco3)C(=O)NC2=S)c1 | -13.8% (inactive) |  |
| O=C(Cn1ncc2c3ccccc3n(Cc3ccccc3F)c2c1=O)N1CCC2(CC1)OCCO2 | 37% (active) |  |
